The source of these data is PubChem BioAssay (EPA / NIEHS).

Assay [1] can be described thus: TOX21_p53_BLA_p3_viability: Viability Assessment in the Tox21 HCT-116 p53 Agonism Beta-lactamase Assay, Phase 3 (AID 2283593).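 Further: cells exposed to compound for 16 h before reading.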 In short, it runs like this: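 Cellular ATP was quantified by CellTiter-Glo luminescence, read after 30 min at room temperature. Beforehand, HCT116 cells (4000/well) received compound 5 h post-seeding, 217-fold diluted from DMSO, then incubated 16 h at 37C.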

A short description of assay [2]: TOX21_p53_BLA_p4_viability: Viability Assessment in the Tox21 HCT-116 p53 Agonism Beta-lactamase Assay, Phase 4 (AID 2283597).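 Further: hits lower the luminescence signal meaning cytotoxicity.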 In short, it runs like this:
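Cytotoxicity was inferred from loss of CellTiter-Glo luminescence. HCT116 cells had been dosed with compounds after 5 h plating, incubated 16 h at 37C and 5% CO2, and exposed to the CCF4-AM substrate for 2 h.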

Assay [3] concerns the target Cellular tumor antigen p53 (Homo sapiens) (UniProt P04637). Briefly: TOX21_p53_BLA_p5_ratio: Tox21 HCT-116 p53 Agonism Beta-lactamase Assay, Ratio, Phase 5 (AID 2283599). In short, it runs like this: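 Beta-lactamase reporter ratio (blue 460 nm over green 530 nm, 405 nm excitation) after 2 h CCF4-AM loading, in HCT-116 cells exposed 16 h at 37 C to compounds pinned at 217-fold dilution. Increases relative to DMSO baseline scored.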

The nature of assay [4]: TOX21_p53_BLA_p5_viability: Viability Assessment in the Tox21 HCT-116 p53 Agonism Beta-lactamase Assay, Phase 5 (AID 2283600). The gist of the method:
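Luciferase-coupled ATP quantitation of cells treated for 16 h (37C, 5% CO2) with test chemicals delivered in DMSO via a 217-fold dilution; 4000 cells/well; reagent incubated 30 min at room temperature before luminescence reading.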

For assay [5], the target named is Cellular tumor antigen p53 (Homo sapiens) (UniProt P04637). Nature of the assay: TOX21_p53_BLA_p4_ratio: Tox21 HCT-116 p53 Agonism Beta-lactamase Assay, Ratio, Phase 4 (AID 2283601). The gist of the method:
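Signal is the blue/green (460nm/530nm) ratio of cleaved versus uncleaved CCF4-AM substrate, read after 2 h substrate loading. Cells were HCT116 carrying the p53-responsive beta-lactamase reporter, dosed 16 h at 37C, 5% CO2; CellTiter-Glo measured in parallel.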

Assay [6] is described as follows: Tanguay_ZF_120hpf_MORT_legacy: (Legacy) Oregon State University Tanguay Lab 120 Hour Post-fertilization zebrafish Assay for Mortality (AID 2283633).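 On AC50: fitted as increase in binary mortality versus DMSO negative control.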 The gist of the method: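 Dechorionated Tropical 5D wild-type zebrafish embryos, one per well from 6 hpf, were statically exposed at 28C in the dark until 120 hpf (0.64% DMSO final). Mortality was scored as present/absent by brightfield microscopy, fitted positively versus DMSO.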

Assay [7] can be described thus: Tanguay_ZF_120hpf_YSE_legacy: (Legacy) Oregon State University Tanguay Lab 120 Hour Post-fertilization zebrafish Assay for Yolk Sac Edema (AID 2283634). The gist of the method:
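Tropical 5D wild-type embryos, dechorionated with pronase at 4 hpf, were exposed singly from 6 hpf to 120 hpf under static, sealed, dark conditions at 28C with 0.64% DMSO final. Yolk sac edema was scored present/absent by brightfield microscopy.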

A short description of assay [8]: Tanguay_ZF_120hpf_AXIS_legacy: (Legacy) Oregon State University Tanguay Lab 120 Hour Post-fertilization zebrafish Assay for Body Axis Malformation (AID 2283635).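 On AC50: potency for an increased fraction of larvae scored with body axis malformation.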 The gist of the method: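 Tropical 5D wild-type zebrafish embryos, dechorionated with pronase at 4 hpf, were placed singly in wells at 6 hpf and exposed statically to test chemical (0.64% DMSO final) at 28C until 120 hpf, then scored by brightfield for body axis defects.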

Assay [9] in a line: Tanguay_ZF_120hpf_EYE_legacy: (Legacy) Oregon State University Tanguay Lab 120 Hour Post-fertilization zebrafish Assay for Eye Malformation (AID 2283636).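 Further: binary presence or absence of eye malformation scored by brightfield in 120 hpf larvae.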 In short, it runs like this: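 Binary brightfield scoring of eye defects at 120 hpf after static exposure from 6 hpf of single pronase-dechorionated wild-type embryos (28C, 0.64% DMSO). Non-mortality endpoints omitted where embryos died; fit vs DMSO.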

The nature of assay [10]: Tanguay_ZF_120hpf_SNOU_legacy: (Legacy) Oregon State University Tanguay Lab 120 Hour Post-fertilization zebrafish Assay for Snout Malformation (AID 2283637). The gist of the method: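 Binary snout-malformation call at 120 hpf in wild-type 5D embryos, chorion removed by pronase, under static exposure from 6 hpf at 28C (0.64% DMSO). Embryos dying by 24 or 120 hpf excluded.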

Assay [11] in a line: Tanguay_ZF_120hpf_JAW_legacy: (Legacy) Oregon State University Tanguay Lab 120 Hour Post-fertilization zebrafish Assay for Jaw Malformation (AID 2283638).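 On AC50: active means more embryos with jaw malformation than DMSO controls.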 In short, it runs like this:
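Tropical 5D wild-type embryos, dechorionated with pronase at 4 hpf, were placed singly per well at 6 hpf and statically exposed at 28C until 120 hpf (0.64% DMSO final). Jaw malformation scored as present/absent by brightfield microscopy at 120 hpf, analyzed relative to DMSO.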

Assay [12] in a line: Tanguay_ZF_120hpf_OTIC_legacy: (Legacy) Oregon State University Tanguay Lab 120 Hour Post-fertilization zebrafish Assay for Otic Vesicle Malformation (AID 2283639). In short, it runs like this:
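Brightfield scoring at 120 hpf, binary present/absent; DMSO negative control, 5uM trimethyltin chloride positive control. Static exposure at 28C, final DMSO 0.64% (vol/vol). Dead embryos not scored for malformation.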

Assay [13] can be described thus: Tanguay_ZF_120hpf_PE_legacy: (Legacy) Oregon State University Tanguay Lab 120 Hour Post-fertilization zebrafish Assay for Pericardial Edema (AID 2283640). In short, it runs like this: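 Tropical 5D wild-type zebrafish embryos were exposed statically to 120 hpf at 28C, sealed and foil-covered, in 0.64% DMSO final. Pericardial edema was scored present/absent by brightfield microscopy; dead embryos were not scored.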

A short description of assay [14]: Tanguay_ZF_120hpf_BRAI_legacy: (Legacy) Oregon State University Tanguay Lab 120 Hour Post-fertilization zebrafish Assay for Brain Malformation (AID 2283641). In short, it runs like this: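 Tropical 5D wild-type zebrafish embryos were exposed statically in sealed, foil-covered plates at 28C until 120 hpf, with 0.64% (vol/vol) final DMSO. Brain malformation was scored present/absent by brightfield microscopy, relative to DMSO baseline.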

A short description of assay [15]: Tanguay_ZF_120hpf_SOMI_legacy: (Legacy) Oregon State University Tanguay Lab 120 Hour Post-fertilization zebrafish Assay for Somite Malformation (AID 2283647). The gist of the method: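 Tropical 5D wild-type zebrafish embryos, dechorionated with pronase at 4 hpf, were placed singly at 6 hpf and statically exposed until 120 hpf at 28C in 0.64% DMSO. Somite malformation was scored present/absent by brightfield microscopy versus DMSO.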

Assay [16] in a line: Tanguay_ZF_120hpf_PFIN_legacy: (Legacy) Oregon State University Tanguay Lab 120 Hour Post-fertilization zebrafish Assay for Pectoral Fin Malformation (AID 2283648).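 Further: each larva judged yes or no for fin defect by brightfield with dead larvae skipped.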 In short, it runs like this:
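Pectoral fin malformation was recorded as a binary endpoint at 120 hpf in wild-type Tropical 5D larvae, which had been dechorionated and exposed statically from 6 hpf at 28C in 0.64% DMSO. Dead embryos were excluded.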

The nature of assay [17]: Tanguay_ZF_120hpf_CFIN_legacy: (Legacy) Oregon State University Tanguay Lab 120 Hour Post-fertilization zebrafish Assay for Caudal Fin Malformation (AID 2283649). The gist of the method:
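Tropical 5D wild-type embryos, dechorionated with pronase at 4 hpf, were placed singly in wells at 6 hpf and statically exposed to compound at 28C until 120 hpf (0.64% DMSO). Caudal fin malformation was scored present/absent by brightfield microscopy.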

A short description of assay [18]: Tanguay_ZF_120hpf_PIG_legacy: (Legacy) Oregon State University Tanguay Lab 120 Hour Post-fertilization zebrafish Assay for Pigmentation Malformation (AID 2283650). In short, it runs like this:
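Pigment malformation recorded as a binary call at 120 hpf in zebrafish (Tropical 5D) exposed singly from 6 hpf after pronase dechorionation. Static, sealed, 28C exposure, 0.64% DMSO; mortality excludes scoring; positive-direction fit against DMSO.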

Assay [19] in a line: Tanguay_ZF_120hpf_CIRC_legacy: (Legacy) Oregon State University Tanguay Lab 120 Hour Post-fertilization zebrafish Assay for Circulatory Malformation (AID 2283651). In short, it runs like this:
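Static exposure, 6–120 hpf, 28C, sealed and dark; one dechorionated 5D embryo/well; DMSO 0.64% v/v final. Binary circulation endpoint by brightfield; dead embryos not scored.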

Assay [20] has as its target Cellular tumor antigen p53 (Homo sapiens) (UniProt P04637). Briefly: TOX21_p53_BLA_p3_ratio: Tox21 HCT-116 p53 Agonism Beta-lactamase Assay, Ratio, Phase 3 (AID 2283596). The gist of the method: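 Cells were seeded at 4000/well, rested 5 h at 37C, then dosed with DMSO compound solutions (217-fold dilution) for 16 h. CCF4-AM substrate was loaded for 2 h at room temperature, and the 460/530 nm emission ratio was fitted for gain of signal versus DMSO.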

Usually AC50 stands for the midpoint of the concentration-response curve, whichever way the signal moves.

Values joined by “and” are separate entries in the source; they are usually repeats but may differ in a detail not shown here. Identical values can stand only once. Results filed as inconclusive are left out. Active and inactive are the calls of the source. How the source made its calls: active means hit-call score of the fitted dose curve at least 0.9, where 1 is the maximum; inconclusive means response in the unintended direction; inactive means score below 0.9.

Chain of Cellular tumor antigen p53 (Homo sapiens) (P04637 whole entry, looked up): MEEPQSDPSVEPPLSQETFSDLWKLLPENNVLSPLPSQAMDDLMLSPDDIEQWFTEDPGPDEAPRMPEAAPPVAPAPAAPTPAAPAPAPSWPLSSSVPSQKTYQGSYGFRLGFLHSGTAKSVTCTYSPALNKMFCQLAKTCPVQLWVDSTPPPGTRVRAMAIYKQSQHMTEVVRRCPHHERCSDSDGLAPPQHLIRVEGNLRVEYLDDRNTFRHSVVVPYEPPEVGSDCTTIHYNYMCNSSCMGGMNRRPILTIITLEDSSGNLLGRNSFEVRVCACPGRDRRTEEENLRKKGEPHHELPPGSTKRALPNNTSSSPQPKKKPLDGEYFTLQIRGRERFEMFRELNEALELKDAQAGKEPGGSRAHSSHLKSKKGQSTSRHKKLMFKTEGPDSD

Take `O=C(O)Cn1c(=O)n(Cc2ccc(Br)cc2F)c(=O)c2ccc(Cl)cc21`: the result in [1], in [2], in assay [3], in assay [4], in assay [5] and in assay [6] was inactive. In addition, the molecule was called inactive in [7], in assay [8], in assay [9], in assay [10], in [11] and in assay [12]. Moreover, the molecule was called inactive in [13], in assay [14], in assay [15], in [16], in assay [17] and in assay [18]. For the same molecule, the result in assay [19] was inactive.
Take `CN(C)c1ccc(C(=C2C=CC(=[N+](C)C)C=C2)c2ccc(N(C)C)cc2)cc1`: the AC50 was 56.6 µM (active) and 17.3 µM (active) and 20.4 µM (active) in assay [1]; 9.02 µM (active) and 31.5 µM (active) and 8.23 µM (active) in [20]; 28.8 µM (active) and 20.6 µM (active) and 14.3 µM (active) in assay [2]; 47.3 µM (active) and 34 µM (active) and 25.4 µM (active) in [3]; 46.1 µM (active) and 27 µM (active) and 14.5 µM (active) in assay [4]; 52.5 µM (active) and 51.7 µM (active) and 30.8 µM (active) in [5]. Moreover, the AC50 in [6] was 0.577 µM (active). Further, the result in assay [8], in [16], in [17], in assay [18] and in assay [19] was inactive.
As for `CC[C@@H]1C[C@H](N(Cc2cc(C(F)(F)F)cc(C(F)(F)F)c2)C(C)=O)c2cc(C(F)(F)F)ccc2N1C(=O)OC(C)C`, the result in assay [20], in [2], in assay [3], in assay [4], in [5] and in assay [6] was inactive. Also, the outcome in assay [8], in assay [9], in assay [10], in assay [11], in assay [12] and in [14] was inactive. Further, the molecule was called inactive in [16], in assay [17], in assay [18] and in [19].
On to `Oc1ccc2ccccc2c1`, for which the result in assay [20], in [3], in assay [4], in [5], in assay [6] and in [16] was inactive. The call in assay [19] was inactive. Further, the AC50 was 55.2 µM (active) in assay [8]; 61.7 µM (active) in assay [9]; 34.8 µM (active) in assay [10]; 38.2 µM (active) in assay [11]; 47.3 µM (active) in [12]; 10.3 µM (active) in assay [14]. For the same molecule, the figures for the AC50 in assay [17] and in assay [18] were 10.4 µM (active) and 12.9 µM (active), respectively.
Consider `CCCCCCCCCCCO`, for which the molecule was called inactive in assay [1], in [20], in assay [2], in [3], in assay [4] and in assay [6]. Also, the result in assay [7], in assay [8], in assay [9], in assay [10], in assay [11] and in [12] was inactive. The result in [14], in assay [16], in [17], in assay [18] and in assay [19] was inactive.
As to `O=C(OCCCCCCOC(=O)c1ccccc1)c1ccccc1`, the molecule was classed as inactive in assay [2], in assay [3], in assay [5], in assay [6], in assay [8] and in assay [11]. The call in assay [15], in [17] and in [19] was inactive.
Regarding `CCO[Si](CCCNC(N)=O)(OCC)OCC`, the molecule was called inactive in assay [1], in assay [20], in assay [3], in assay [5], in assay [6] and in assay [8]. Besides, the outcome in assay [9], in assay [10], in [11], in assay [12], in assay [13] and in assay [14] was inactive. Moreover, the call in [15], in assay [16], in assay [18] and in assay [19] was inactive.
